According to PubChem BioAssay (NCATS):
Results filed as inconclusive are left out. Activity calls are given as the source filed them. Unless noted, calls follow the shape of the dose curve; as a rule, active = well fitted curve in the direction sought with a large enough effect; inconclusive = small, poorly fitted or top-dose-only effect, or another doubt; inactive = no such curve, though single readings can be large; an effect the other way counts as inactive or inconclusive. Numbered stars: 1 amine (or outer) side, 2 acyl side, 3 side chain; on linkers, the order of the positions; unused ones are H or OH. Square brackets hold non-standard residues; d marks the D form. Peptide text beside a SMILES is read from it. ξ: configuration not given here. X4 = O=C(C1CC2(c3ccc(O)cc3)c3ccccc3NC2N1[*:1])[*:2]; ξW = NC(Cc1c[nH]c2ccccc12)C(=O)O; ξY = NC(Cc1ccc(O)cc1)C(=O)O

Tests used:
[1] = Panc-1005 Cancer Cell Toxicity qHTS against the NCATS CANVASS Library (AID 1347349); also: nearly all actives have a fitted effect of over 60% in size; also: potency is read from the fitted curve at half-maximal effect; as to activity change, negative = cytotoxicity: % is scaled to controls: 0 for no effect and ±100 for the full control effect
How it was run: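 Per well, 1000 cells; exposure 72 h with compound at 11 final concentrations; readout CellTiter-Glo luminescence.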

[2] = HEK293 18hr Apoptosis Induction qHTS against the NCATS CANVASS Library (AID 1347357); also: potency is read from the fitted curve at half-maximal effect; as to caspase activation: 0% is about no effect
How it was run: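 Luminescent caspase-3/7 signal is measured in HEK293 cells exposed for 18 hours to an 11-point concentration series; doxorubicin serves as the plate control.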

[3] = target: Luciferin 4-monooxygenase (Photinus pyralis) (UniProt P08659); assay: Firefly luciferase counterscreen qHTS: Assay Interference Panel against the NCATS CANVASS Library (AID 1347363); also: 0% is about no effect
How it was run: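 Purified P. pyralis luciferase was added to compounds (11-point series) preincubated 15 min at room temperature with substrate containing 0.013 mM D-luciferin and 0.013 mM ATP; luminescence was read after 5 min.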

[4] = KB-8-5-11 Cancer Cell Toxicity qHTS against the NCATS CANVASS Library (AID 1347364); also: nearly all actives have a fitted effect of over 75% in size; also: potency is read from the fitted curve at half-maximal effect
How it was run: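 CellTiter-Glo luminescence after 72 h exposure; 500 KB-8-5-11 cells/well, DMEM/10% FBS, 37C, 5% CO2; compounds in 11-pt qHTS. Follow-up confirmation included medium with 1uM tariquidar.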

[5] = qHTS for Antimalaria activity screened against the NCATS CANVASS Library (AID 1347380); also: nearly all actives have a fitted effect of over 40% in size; also: potency is read from the fitted curve at half-maximal effect;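 as to activity change, negative = inhibition: Plasmodium falciparum strain Dd2 asexual parasites grown in red blood cells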
How it was run: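 SYBR Green fluorescence (ex 485, em 535 nm) read after saponin/Triton lysis and 18 h further incubation; Dd2 asexual blood-stage parasites, 72 h compound exposure, 11-pt concentration series, 2.5% hematocrit, 0.3% parasitemia.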

[6] = Inflammasome Signaling qHTS Counterscreen: IL-1-beta AlphaLISA counterscreen against the NCATS CANVASS Library (AID 1347381);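 also: cell-free check with purified IL-1β in medium and no THP-1 cells; 0% is about no effect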
How it was run: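 Here, no cellular stimulation occurs; compounds in an 11-point series meet 4 pg purified IL-1-beta directly. Bead-based AlphaLISA detection follows (1 h acceptor/antibody, then 30 min donor, dark, room temperature), with excitation at 680 nm.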

[7] = qHTS for activators of Nrf2/ARE signaling pathway screened against the NCATS CANVASS Library (AID 1347391); also: nearly all actives have a fitted effect of over 60% in size; also: potency is read from the fitted curve at half-maximal effect; as to activation: 0% is about no effect
How it was run: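 HepG2 ARE-bla; cpd 11-pt qHTS, 16 h 37C/5% CO2; CCF4 substrate 2 h RT; read ex 405 / em 460 + 530 nm. Viability by CellTiter-Glo luminescence, 30 min RT.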

[8] = HPAF-II 18hr Apoptosis Induction qHTS against the NCATS CANVASS Library (AID 1347360); also: 0% is about no effect
How it was run: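 Apoptosis was scored as caspase-3/7 activity in HPAF-II pancreatic cancer cells treated 18 hours with an 11-point concentration series.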

[9] = qHTS Assay for Lipid Storage Modulators (AID 1519; calls by dose curve; as to activity change, negative = inhibition: % is scaled to controls: 0 for no effect and ±100 for the full control effect); details: Drosophila S3 cells, BODIPY lipid droplet/cell ratio, laser cytometry, cells loaded with oleic acid
How it was run: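 Cells seeded at 5,000 per well were treated with compounds over a concentration series and loaded with oleic acid (400 uM, as added). Lipid droplet fluorescence (488 nm excitation, 500-530 nm channel) was read by laser-scanning cytometry and normalized to 20 uM Triacsin C.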

[10] = target: Ubiquitin carboxyl-terminal hydrolase 1 (Homo sapiens) (UniProt O94782); assay: Inhibitors of USP1/UAF1: Pilot qHTS (AID 504865); also: potency is read from the fitted curve at half-maximal effect; nearly all actives have a fitted effect of over 35% in size
How it was run: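 Kinetic fluorescence assay: 1nM USP1/UAF1, 15 min compound preincubation, then 150nM Ub-Rho; 480/540 nm.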

[11] = ZIKV-mCherry secondary qHTS for Zika virus inhibitors (AID 1347158); also: top concentration of the series differs between compounds
How it was run: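 Read-out is percent infection: mCherry-positive Vero cells (nuclear-proximal intensity >450 RFU, 3 SD above negative controls) counted by high-content imaging of Hoechst-stained, PFA-fixed wells after 48-72 h with ZIKV-mCherry at MOI 1 and compound.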

[12] = Confirmatory screen NINDS Rhodamine qHTS for Zika virus inhibitors (AID 1347161); also: potency is read from the fitted curve at half-maximal effect; nearly all actives have a fitted effect of over 60% in size
How it was run: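 Enzyme (25 nM, linked NS2B-NS3) was preincubated 15 min with compound in 10 mM Tris-HCl pH 8.0, 0.01% Tween 20. Rhodamine110 substrate (1.5 microM) was then added and fluorescence read at start and after 15 min.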

[13] = test system: Zika virus NS2B-NS3 protease (linked); assay: 384 well plate NINDS AMC confirmatory qHTS for Zika virus inhibitors (AID 1347163); also: potency is read from the fitted curve at half-maximal effect; nearly all actives have a fitted effect of over 50% in size
How it was run: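 Enzyme (5, 30 or 60 nM final) first met test compounds for ~15 min. The AMC-tagged peptide Ac-VKTGKR-AMC followed at 30 microM. Fluorescence was then recorded at 25 min and scaled against no-enzyme and no-inhibitor wells.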

[14] = test system: Zika virus NS2B-NS3 protease (linked construct); assay: 384 well plate NINDS Rhodamine confirmatory qHTS for Zika virus inhibitors (AID 1347164); also: nearly all actives have a fitted effect of over 65% in size; also: potency is read from the fitted curve at half-maximal effect;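 as to activity change, negative = inhibition: top concentration of the series differs between compounds; plate controls were no-inhibitor control for no effect and no-enzyme control for full effect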
How it was run: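 Compounds are incubated about 15 minutes with linked protease (5, 30 or 60 nM final). Rhodamine 110-tagged Ac-LKRR substrate (10 microM final) is added and fluorescence measured after 25 minutes.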

[15] = DH5-alpha competent E. coli microbial cell viability qHTS against the NCATS CANVASS Library (AID 1347377); details: outcome: dose series up to 46.1 µM unless noted
How it was run: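 Luminescent ATP read-out (BacTiter-Glo, 20 min RT) after overnight 37C culture of DH5-alpha E. coli with compounds; daunomycin control at 0.2 nM–9.2 uM final.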

Sequence of Luciferin 4-monooxygenase (Photinus pyralis) (P08659 whole entry, looked up): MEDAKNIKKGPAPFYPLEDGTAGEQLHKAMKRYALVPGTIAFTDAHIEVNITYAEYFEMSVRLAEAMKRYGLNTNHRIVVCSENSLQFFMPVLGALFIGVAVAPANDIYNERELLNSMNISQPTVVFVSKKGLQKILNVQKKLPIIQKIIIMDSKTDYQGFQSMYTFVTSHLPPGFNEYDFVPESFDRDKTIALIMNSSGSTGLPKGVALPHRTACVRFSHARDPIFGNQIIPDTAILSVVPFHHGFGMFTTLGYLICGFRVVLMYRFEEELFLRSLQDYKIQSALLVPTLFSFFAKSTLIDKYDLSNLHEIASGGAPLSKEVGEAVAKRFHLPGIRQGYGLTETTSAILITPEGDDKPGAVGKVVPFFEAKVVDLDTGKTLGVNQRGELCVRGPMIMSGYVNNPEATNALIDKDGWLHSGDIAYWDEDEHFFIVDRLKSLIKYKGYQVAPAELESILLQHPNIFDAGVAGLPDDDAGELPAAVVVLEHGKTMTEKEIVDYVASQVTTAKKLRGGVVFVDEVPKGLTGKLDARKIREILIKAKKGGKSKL
Sequence of Ubiquitin carboxyl-terminal hydrolase 1 (Homo sapiens) (O94782 whole entry, looked up): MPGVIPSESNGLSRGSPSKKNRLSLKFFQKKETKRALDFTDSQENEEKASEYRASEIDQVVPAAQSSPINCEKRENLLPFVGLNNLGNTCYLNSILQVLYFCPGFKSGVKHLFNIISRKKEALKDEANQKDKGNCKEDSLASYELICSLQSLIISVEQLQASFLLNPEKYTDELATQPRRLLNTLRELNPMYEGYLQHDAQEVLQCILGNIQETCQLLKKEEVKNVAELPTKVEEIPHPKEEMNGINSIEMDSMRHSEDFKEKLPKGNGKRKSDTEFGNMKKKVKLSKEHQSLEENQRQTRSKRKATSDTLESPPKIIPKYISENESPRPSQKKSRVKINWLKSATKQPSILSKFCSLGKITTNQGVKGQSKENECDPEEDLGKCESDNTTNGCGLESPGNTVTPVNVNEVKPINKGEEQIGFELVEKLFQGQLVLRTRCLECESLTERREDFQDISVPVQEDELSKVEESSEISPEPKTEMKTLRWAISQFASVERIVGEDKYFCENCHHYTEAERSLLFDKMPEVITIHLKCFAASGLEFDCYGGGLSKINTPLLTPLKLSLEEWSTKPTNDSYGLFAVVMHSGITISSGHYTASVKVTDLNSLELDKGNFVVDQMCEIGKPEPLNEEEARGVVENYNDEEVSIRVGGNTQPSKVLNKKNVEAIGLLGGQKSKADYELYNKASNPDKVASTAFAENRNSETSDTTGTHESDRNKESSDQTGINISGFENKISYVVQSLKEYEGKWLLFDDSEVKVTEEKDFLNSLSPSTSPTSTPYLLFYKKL

C=CC(=C)CC[C@]1(C)[C@H]2C[C@H](OC(=O)C(C)CC)C=C3[C@H](OC(C)=O)O[C@H](OC(C)=O)[C@@]32[C@H](OC)C[C@@H]1C (some centres undefined)
inactive: Potency [3] | outcome [6] | Potency [7]
active: Potency [1] 2.17 µM | Potency [2] 13.6 µM | Potency [4] 7.62 µM | Potency [5] 0.545 µM

CC1(C)CCC[C@]2(C)[C@@H]1CC[C@@]13C[C@@H](CC[C@H]12)C(C)(O)C3 (some centres undefined)
inactive: Potency [1] | Potency [2] | Potency [8] | Potency [3] | Potency [5] | Potency [7]

O=C(OC1Cc2c(O)cc(O)cc2OC1c1cc(O)c(O)c(O)c1-c1c(C2Oc3cc(O)cc(O)c3CC2OC(=O)c2cc(O)c(O)c(O)c2)cc(O)c(O)c1O)c1cc(O)c(O)c(O)c1 (centres undefined)
16.9%: max response ([9]; measured here: cell count channel max response)
inactive: activity change, negative = inhibition ([9]; at 57.5 µM (top of the series)) 6.84% | Potency [11] | Potency [14]
25.4%: max response ([9]; measured here: lipid channel max response)
active: Potency [10] 50.1 µM | Potency [12] 20 µM | Potency [13] 20 µM

C=C1c2c(Cl)ccc(O)c2C(O)=C2C(=O)[C@]3(O)C(O)=C(C(N)=O)C(=O)[C@@H](N(C)C)[C@@H]3[C@@H](O)C12 (some centres undefined)
active: Potency [12] 13.9 µM | Potency [13] 70.8 µM | Potency [14] 20 µM
inactive: Potency [11]

CC[C@H](C)[C@H](NC(=O)C(Cc1ccc(O)cc1)NC(=O)C(Cc1c[nH]c2ccccc12)NC(=O)[C@H](C)N)C(=O)N1C(C(=O)NC(Cc2ccc(O)cc2)C(=O)O)CC2(c3ccc(O)cc3)c3ccccc3NC12 (some centres undefined) (H-A[ξW][ξY]I[X4][ξY]-OH)
inactive: Potency [1] | Potency [2] | Potency [8] | Potency [3] | outcome [15] | Potency [5] | outcome [6] | Potency [7]

O=C(O)[C@@]12CO[C@@]3(O)C4CCN(CC[C@H]31)[C@H]4c1c2[nH]c2ccccc12
inactive: Potency [1] | Potency [2] | Potency [8] | outcome [15] | outcome [6] | Potency [7]

CN1CC[C@]2(c3cccc4c3N[C@@H]3N(C)CC[C@]43[C@@]34CCN(C)[C@@H]3Nc3c([C@]56CCN(C)[C@H]5Nc5ccccc56)cccc34)c3ccccc3N[C@H]12
inactive: Potency [8] | Potency [7]
active: Potency [1] 6.68 µM | Potency [4] 9.35 µM

COc1cc(/C=C2/C(=O)N(c3ccc(O)cc3C(=O)O)[C@H](c3ccc(O)c(OC)c3)C2C(=O)Nc2ccc(O)cc2C(=O)O)ccc1O (some centres undefined)
inactive: Potency [1] | Potency [2] | outcome [6] | Potency [7]

COC1C(O)C(OC(N)=O)C(Oc2ccc3c(O)c(NC(=O)c4ccc(O)c(CC=C(C)C)c4)c(=O)oc3c2C)OC1(C)C (centres undefined)
inactive: Potency [1] | Potency [8] | Potency [3] | Potency [4] | outcome [15] | Potency [7]

CO[C@@H]1[C@H](O)[C@@H](C)O[C@@H](OC[C@@H]2C(C)OC(=O)/C=C/[C@H](C)C(O[C@@H]3O[C@H](C)CC4(OC(=O)O[C@@H]4C)C3O)[C@@H](C)CC(C)C(=O)CC[C@H]3OC23)[C@@H]1OC (some centres undefined)
inactive: Potency [1] | Potency [2] | Potency [8] | Potency [3] | outcome [15] | Potency [5]

COc1ccc2oc3c(OC)c(OC)c(OC)c(OC)c3c(=O)c2c1
inactive: activity change, negative = cytotoxicity [1] -8.03% [at 7.64 µM] | caspase activation [2] 2.9% [at 9.19 µM] | activity change, negative = inhibition [3] -22.3% [at 11.5 µM] | outcome [15] inactive [at 9.19 µM] | activity change, negative = inhibition [5] -46.5% [at 5.73 µM] | activity change, negative = inhibition [6] 10.5% [at 11.5 µM] | activation [7] 5.78% [at 9.19 µM]

CC1(C)[C@H](Br)CC[C@]23C[C@]4(C)C(=O)CC12C[C@H]34
inactive: Potency [1] | Potency [8] | Potency [3] | Potency [4] | outcome [6] | Potency [7]

CCC1=C2CCCN3C(=O)O[C@H]([C@H]1OC(C)=O)[C@H]23
inactive: Potency [1] | Potency [2] | Potency [4] | Potency [7]
active: Potency [5] 0.0059 µM

O=C(O)[C@@]12COC3(O)C1CCN1CC[C@H]3[C@@H]1c1c2[nH]c2ccccc12
inactive: Potency [1] | Potency [2] | Potency [8] | Potency [4] | outcome [15] | Potency [5] | outcome [6] | Potency [7]

COc1cc(O)c2c3c(c(O)cc(C)c13)C(=O)OC2
inactive: Potency [2] | Potency [8] | Potency [3] | outcome [15] | Potency [5] | outcome [6]

C=C1C[C@@]23C=CC(=O)[C@@](C)(CCCC(C)C(=O)O)[C@@H]2C[C@@H]1CC3 (some centres undefined)
active: Potency [7] 16.6 µM
inactive: Potency [1] | Potency [3] | Potency [4] | Potency [5] | outcome [6]

O=C(O)CC1OC(=O)c2c(O)cccc21 (centres undefined)
inactive: Potency [1] | Potency [2] | Potency [8] | Potency [4] | outcome [6] | Potency [7]

CO[C@@H]1[C@H](O)[C@@H](C)O[C@@H](OC[C@H]2/C=C/C=C/C(=O)C(C)C[C@H](C)C(O[C@@H]3O[C@H](C)CC4(OC(=O)O[C@@H]4C)C3O)[C@@H](C)/C=C/C(=O)OC2C)[C@@H]1OC (some centres undefined)
active: Potency [7] 14.8 µM
inactive: Potency [1] | Potency [2] | Potency [3] | Potency [4] | outcome [6]
